# In PubChem BioAssay (NCI):
# About 79,000 compounds went through this panel and 15% of them were active in at least one assay; those are over-represented in the sample as a whole. Unmarked numbers belong to inactive results. Activity calls are given as the source filed them. Cut-off read from the data, not from the text of the source: active = growth inhibition above about 70%; inactive = the rest.
# Assay: NCI Yeast Anticancer Drug Screen. Data for the mlh1 rad18 strain (AID 175)
# Conditions: S. cerevisiae mlh1 rad18 strain growth inhibition; at 50.0 µM; active compounds read high
# Outline: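 In this whole-cell yeast screen, a strain with altered DNA damage repair is challenged with compound, and its growth is measured against matched vehicle-treated controls.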
row,SMILES,growth inhibition
1,CCCCCCCCCCCCCCCBr,92.8% (active)
2,CCCCCCCCCCCC(=O)OCC(C)C,15.5%
3,O[Si](O)(c1ccccc1)c1ccccc1,95.8% (active)
4,O=C(c1ccccc1)C(C(=O)c1ccccc1)c1ccc2ccccc2n1,22.9%
5,O=C1C=CC(=O)N1c1ccccc1[N+](=O)[O-],99.5% (active)
6,CCCCCCCCCCCC(O)=C1C(=O)CC(O)CC1=O (stereo not given),82.8% (active)
7,OCCc1cccc2ccc3ccccc3c12,91.8% (active)
8,O=C1C(=O)C(Cl)=C(Cl)C(Cl)=C1Cl,99.1% (active)
9,O=C1C=CC2C(=O)c3ccccc3C(=O)C2=C1 (stereo not given),69.2%
10,O=C(N(c1ccc(Cl)cc1)c1ccc(Cl)cc1)C(Cl)(Cl)Cl,18.1%
11,COc1cccc2c1S(=O)(=O)C(c1ccccc1)=CC2=O,99.5% (active)
12,COc1cc(-c2nn3c(=O)n(-c4ccc(Cl)cc4)c(=O)nc3s2)cc(OC)c1OC,2.35%
13,O=[N+]([O-])C1(CO)COC(CCc2ccccc2)OC1 (stereo not given),98.4% (active)
14,COc1ccc(C(=O)CCc2c[nH]c3ccccc23)c(O)c1,-13.3%
15,CC/C(=C(\CC)c1ccc(OCCN2CCOCC2)cc1)c1ccc(OCCN2CCOCC2)cc1,87.8% (active)
16,CCCCCCCCCCCN1C(=O)c2ccccc2S1(=O)=O,32.4%
17,CCCCCCCCCCCC(=O)NN,97.8% (active)
18,CCN1CCC(O)(/C=C/c2ccccc2)C(C(=O)/C=C/c2ccccc2)C1 (stereo not given),96% (active)
19,NC(=S)NNCCC(=O)Nc1ccccc1C(F)(F)F,2.75%
20,NS(=O)(=O)c1ccc(N=Cc2c3ccccc3nc3cc(Cl)ccc23)cc1,58.9%

row,SMILES,growth inhibition
1,Nc1ccc(O)c(=O)cc1,59.9%
2,Oc1ccc[nH]c1=S,90.9% (active)
3,COc1cccc2c1C(=O)c1c(O)c3c(c(O)c1C2=O)C[C@@](O)(/C(C)=N/NC(=O)c1ccc(Cl)c(Cl)c1)C[C@@H]3OC1CC(N)C(O)C(C)O1 (stereo not given in full),52.6%
4,O=C1c2ccccc2C(=O)c2c1ccc(O)c2O.[Cu],96.8% (active)
5,CCC(=O)C(C(=O)CC)c1c(OC(=O)c2ccccc2)ccc(O)c1C(=O)OC,67%
6,CC(C)CCCC(C)C1CCC2(C)C3=CCC4C(C)(CCC(O)C4(C)C)C3=CCC12C (stereo not given),90.8% (active)
7,CCNC(=O)COc1ccc(Cl)cc1Cl,-27.4%
8,CCN1CCC(O)(/C=C/c2ccc(Cl)c(Cl)c2)C(C(=O)/C=C/c2ccc(Cl)c(Cl)c2)C1 (stereo not given),98.9% (active)
9,Nc1ccc(-c2ccc(N)cc2S(=O)(=O)O)c(S(=O)(=O)O)c1,-38.7%
10,COc1ccc2c(c1)CCc1c(-c3noc4c3CCc3cc(OC)ccc3-4)noc1-2,54.2%
11,Cc1ccc(NC(=S)N(CCC#N)C2CCCCC2)cc1C,14.6%
12,COc1ccc2c(c1)CC1c3c(ccc(OC)c3O)CC2N1C (stereo not given),89.5% (active)
13,CCN(CC)CCCC(C)Nc1c2ccccc2nc2c(C)cc(Br)cc12 (stereo not given),50.1%
14,O=C(O)c1cc2ccc3cccc4ccc(c1)c2c34,86% (active)
15,CCOC(=O)NC(=S)Nc1ccsc1,29.9%
16,CC(C)CCC(C)(C)c1cc(O)ccc1O,97.6% (active)
17,COc1ccc(C(c2cc3c(cc2O)OCO3)N2CCOCC2)c(OC)c1OC (stereo not given),83% (active)
18,CCOC(=O)C1=C(C)NC(C)=C(C(=O)OCC)C1c1c(-c2ccccc2)noc1C,11.9%
19,O=C(CCl)Oc1ccc(Sc2ccc(OC(=O)CCl)cc2)cc1,97.9% (active)
20,Nc1ccc2[nH]c3ccccc3c2c1,16.8%
